# Laboratory results: paper PMC7862700, “An all-to-all approach to the identification of sequence-specific readers for epigenetic DNA modifications on cytosine”
# Legend:
# Assay in all cases: DAPPL (digital affinity profiling via proximity ligation, sequencing); 10 mM Tris-HCl pH 7.5, 50 mM NaCl, 1 mM DTT, 4% glycerol, room temperature, 30 min; GST-TFs on glutathione beads, 16-mer random dsDNA library, 0.1% formaldehyde crosslink after washing; high values mean tight binding
# FEV = target: T1, FEV (Homo sapiens, UniProt Q99581 1-238); settings: protein: recombinant; tags: N-terminal GST; dsDNA, one strand shown
# T1 sequence: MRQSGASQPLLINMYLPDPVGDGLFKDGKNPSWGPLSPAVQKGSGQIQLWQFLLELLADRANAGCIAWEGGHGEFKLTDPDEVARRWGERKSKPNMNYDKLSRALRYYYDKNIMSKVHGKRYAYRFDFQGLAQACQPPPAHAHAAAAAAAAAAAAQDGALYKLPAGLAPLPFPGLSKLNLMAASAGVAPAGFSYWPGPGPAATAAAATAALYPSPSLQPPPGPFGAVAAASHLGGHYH
# Procedure, shortened: (§1)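 The binding signal reported is, for every hexamer, its read frequency for a factor over its read frequency for the tag-only sample. Reads came from pools of yeast-expressed, GST-fused human transcription factors on glutathione beads, barcoded with DNA and mixed with that sample, which were incubated with 200 nmole of a random double-stranded 16-mer DNA library in Tris/NaCl/DTT/glycerol buffer at room temperature for 30 min. After washing, the pools were crosslinked with 0.1% formaldehyde, proximity-ligated with BsaI/T4 ligase for 1 h at 37 °C, PCR-amplified and sequenced on an Illumina NextSeq500.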
# ETV5 = ETV5 (Homo sapiens, UniProt P41161 1-510); settings: protein: recombinant; tags: N-terminal GST; dsDNA, one strand shown
# Procedure, shortened: as §1
# HSF1 = HSF1 (Homo sapiens, UniProt Q00613 1-529); settings: protein: recombinant; tags: N-terminal GST; chain copies: 3; dsDNA, one strand shown
# Procedure, shortened: as §1
# SPIC = target: T2, SPIC (Homo sapiens, UniProt Q8N5J4 1-248); settings: protein: recombinant; tags: N-terminal GST; dsDNA, one strand shown
# T2 sequence: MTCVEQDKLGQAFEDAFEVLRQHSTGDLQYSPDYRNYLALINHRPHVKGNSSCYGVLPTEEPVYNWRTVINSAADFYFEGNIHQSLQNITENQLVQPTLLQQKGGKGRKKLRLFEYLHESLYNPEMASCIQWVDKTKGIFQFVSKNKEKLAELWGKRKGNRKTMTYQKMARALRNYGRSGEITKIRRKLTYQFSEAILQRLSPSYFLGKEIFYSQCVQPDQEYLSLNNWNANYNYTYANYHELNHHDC
# Procedure, shortened: as §1
# ELF4 = ELF4 (Homo sapiens, UniProt Q99607 1-663); settings: protein: recombinant; tags: N-terminal GST; dsDNA, one strand shown
# Procedure, shortened: as §1
# ELK4 = target: T3, ELK4 (Homo sapiens, UniProt P28324-2 1-405); settings: protein: recombinant; tags: N-terminal GST; dsDNA, one strand shown
# T3 sequence: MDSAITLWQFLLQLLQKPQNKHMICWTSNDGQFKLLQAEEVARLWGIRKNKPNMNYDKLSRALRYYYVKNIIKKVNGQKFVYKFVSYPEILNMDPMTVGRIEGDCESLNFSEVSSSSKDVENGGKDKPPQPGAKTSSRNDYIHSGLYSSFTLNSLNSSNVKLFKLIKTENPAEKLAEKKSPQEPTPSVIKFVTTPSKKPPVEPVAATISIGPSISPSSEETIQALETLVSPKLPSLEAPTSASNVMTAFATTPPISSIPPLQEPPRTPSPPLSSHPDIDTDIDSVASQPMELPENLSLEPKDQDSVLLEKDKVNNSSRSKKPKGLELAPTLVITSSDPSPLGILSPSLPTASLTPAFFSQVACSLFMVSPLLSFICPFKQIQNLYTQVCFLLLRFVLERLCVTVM
# Procedure, shortened: as §1
# ETV2 = target: T4, ETV2 (Homo sapiens, UniProt O00321 1-342); settings: protein: recombinant; tags: N-terminal GST; dsDNA, one strand shown
# T4 sequence: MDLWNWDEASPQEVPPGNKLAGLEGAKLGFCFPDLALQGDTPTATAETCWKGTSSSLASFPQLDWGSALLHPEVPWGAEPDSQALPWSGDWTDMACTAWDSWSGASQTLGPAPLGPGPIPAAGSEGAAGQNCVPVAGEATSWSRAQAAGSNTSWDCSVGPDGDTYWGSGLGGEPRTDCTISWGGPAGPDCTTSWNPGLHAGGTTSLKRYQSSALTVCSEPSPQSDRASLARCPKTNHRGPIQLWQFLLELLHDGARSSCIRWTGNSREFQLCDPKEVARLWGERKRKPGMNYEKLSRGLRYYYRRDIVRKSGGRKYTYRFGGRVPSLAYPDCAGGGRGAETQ
# Procedure, shortened: as §1
# ELF3 = target: T5, ELF3 (Homo sapiens, UniProt P78545 1-371); settings: protein: recombinant; tags: N-terminal GST; dsDNA, one strand shown
# T5 sequence: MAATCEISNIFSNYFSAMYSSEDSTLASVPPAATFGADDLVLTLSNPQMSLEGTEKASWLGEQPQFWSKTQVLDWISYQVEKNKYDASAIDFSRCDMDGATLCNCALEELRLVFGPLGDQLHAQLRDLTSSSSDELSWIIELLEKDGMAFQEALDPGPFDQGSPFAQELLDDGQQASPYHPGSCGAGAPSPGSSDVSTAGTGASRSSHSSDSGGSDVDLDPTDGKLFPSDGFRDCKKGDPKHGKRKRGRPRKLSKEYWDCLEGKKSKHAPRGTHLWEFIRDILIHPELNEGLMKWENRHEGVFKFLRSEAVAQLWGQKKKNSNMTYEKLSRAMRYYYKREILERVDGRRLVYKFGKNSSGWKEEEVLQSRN
# Procedure, shortened: as §1
# CRX = CRX (Homo sapiens, UniProt O43186 1-299); settings: protein: recombinant; tags: N-terminal GST; dsDNA, one strand shown
# Procedure, shortened: as §1
# ETV1 = ETV1 (Homo sapiens, UniProt P50549 1-477); settings: protein: recombinant; tags: N-terminal GST; dsDNA, one strand shown
# Procedure, shortened: as §1
# ERF = target: T6, ERF (Homo sapiens, UniProt P50548 1-548); settings: protein: recombinant; tags: N-terminal GST; dsDNA, one strand shown
# T6 sequence: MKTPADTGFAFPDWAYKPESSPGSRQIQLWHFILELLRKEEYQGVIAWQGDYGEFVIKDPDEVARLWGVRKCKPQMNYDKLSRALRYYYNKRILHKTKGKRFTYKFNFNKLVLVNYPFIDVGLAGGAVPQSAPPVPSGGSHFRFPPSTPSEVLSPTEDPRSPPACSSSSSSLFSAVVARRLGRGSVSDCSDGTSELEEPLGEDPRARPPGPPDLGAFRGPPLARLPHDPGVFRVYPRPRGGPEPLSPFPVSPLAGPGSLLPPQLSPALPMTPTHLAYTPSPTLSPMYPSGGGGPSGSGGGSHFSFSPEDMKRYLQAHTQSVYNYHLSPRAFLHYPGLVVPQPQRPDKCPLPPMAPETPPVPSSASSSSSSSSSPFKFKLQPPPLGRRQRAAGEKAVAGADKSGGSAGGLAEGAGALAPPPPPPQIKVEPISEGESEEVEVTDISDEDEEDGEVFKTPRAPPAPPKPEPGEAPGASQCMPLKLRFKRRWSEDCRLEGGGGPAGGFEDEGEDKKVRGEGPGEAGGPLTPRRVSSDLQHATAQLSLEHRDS
# Procedure, shortened: as §1
# ETV3L = target: T7, ETV3L (Homo sapiens, UniProt Q6ZN32 1-361); settings: protein: recombinant; tags: N-terminal GST; dsDNA, one strand shown
# T7 sequence: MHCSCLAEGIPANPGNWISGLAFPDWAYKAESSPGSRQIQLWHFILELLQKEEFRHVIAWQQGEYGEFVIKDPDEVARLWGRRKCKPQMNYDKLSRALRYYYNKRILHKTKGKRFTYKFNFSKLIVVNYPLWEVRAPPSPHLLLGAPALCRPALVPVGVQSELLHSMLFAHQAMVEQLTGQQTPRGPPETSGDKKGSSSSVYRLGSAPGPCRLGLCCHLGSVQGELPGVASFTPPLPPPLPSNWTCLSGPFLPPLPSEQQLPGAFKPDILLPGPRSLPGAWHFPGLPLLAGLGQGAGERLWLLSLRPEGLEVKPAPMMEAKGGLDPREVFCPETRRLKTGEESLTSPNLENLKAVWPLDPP
# Procedure, shortened: as §1
# ETS2 = target: T8, ETS2 (Homo sapiens, UniProt P15036 1-469); settings: protein: recombinant; tags: N-terminal GST; dsDNA, one strand shown
# T8 sequence: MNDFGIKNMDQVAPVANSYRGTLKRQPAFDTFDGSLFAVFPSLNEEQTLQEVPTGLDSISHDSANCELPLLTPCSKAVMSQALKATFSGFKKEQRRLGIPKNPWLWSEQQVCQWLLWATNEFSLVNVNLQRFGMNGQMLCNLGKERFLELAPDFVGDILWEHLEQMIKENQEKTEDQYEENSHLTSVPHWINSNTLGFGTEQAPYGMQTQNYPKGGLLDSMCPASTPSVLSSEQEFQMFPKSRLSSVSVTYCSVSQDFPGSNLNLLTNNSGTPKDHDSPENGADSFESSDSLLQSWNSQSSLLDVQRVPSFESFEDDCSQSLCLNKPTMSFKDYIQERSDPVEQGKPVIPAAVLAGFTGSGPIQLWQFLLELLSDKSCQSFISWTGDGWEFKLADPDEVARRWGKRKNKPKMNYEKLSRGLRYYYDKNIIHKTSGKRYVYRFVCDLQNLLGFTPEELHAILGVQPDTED
# Procedure, shortened: as §1
# SPDEF = target: T9, SPDEF (Homo sapiens, UniProt O95238 1-335); settings: protein: recombinant; tags: N-terminal GST; dsDNA, one strand shown
# T9 sequence: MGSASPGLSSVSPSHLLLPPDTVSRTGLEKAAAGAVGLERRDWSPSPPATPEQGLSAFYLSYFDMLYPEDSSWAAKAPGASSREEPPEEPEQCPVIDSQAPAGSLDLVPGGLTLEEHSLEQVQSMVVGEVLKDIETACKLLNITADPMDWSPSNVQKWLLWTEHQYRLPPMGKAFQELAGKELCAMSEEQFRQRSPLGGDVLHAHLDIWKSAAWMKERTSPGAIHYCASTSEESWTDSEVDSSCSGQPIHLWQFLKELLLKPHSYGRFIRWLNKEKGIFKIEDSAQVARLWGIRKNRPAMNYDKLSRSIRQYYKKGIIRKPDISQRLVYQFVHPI
# Procedure, shortened: as §1
# ETV7 = target: T10, ETV7 (Homo sapiens, UniProt Q9Y603 1-341); settings: protein: recombinant; tags: N-terminal GST; dsDNA, one strand shown
# T10 sequence: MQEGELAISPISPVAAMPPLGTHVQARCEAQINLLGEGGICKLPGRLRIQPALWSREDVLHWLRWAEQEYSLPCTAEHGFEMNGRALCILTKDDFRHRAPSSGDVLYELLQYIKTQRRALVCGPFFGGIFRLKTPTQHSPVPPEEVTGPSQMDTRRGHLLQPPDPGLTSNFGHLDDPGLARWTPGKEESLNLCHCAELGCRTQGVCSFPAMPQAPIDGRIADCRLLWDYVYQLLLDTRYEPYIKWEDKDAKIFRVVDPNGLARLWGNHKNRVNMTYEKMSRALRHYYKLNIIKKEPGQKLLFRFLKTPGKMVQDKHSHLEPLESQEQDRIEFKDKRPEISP
# Procedure, shortened: as §1
# ELF5 = target: T11, ELF5 (Homo sapiens, UniProt Q9UKW6-2 1-255); settings: protein: recombinant; tags: N-terminal GST; dsDNA, one strand shown
# T11 sequence: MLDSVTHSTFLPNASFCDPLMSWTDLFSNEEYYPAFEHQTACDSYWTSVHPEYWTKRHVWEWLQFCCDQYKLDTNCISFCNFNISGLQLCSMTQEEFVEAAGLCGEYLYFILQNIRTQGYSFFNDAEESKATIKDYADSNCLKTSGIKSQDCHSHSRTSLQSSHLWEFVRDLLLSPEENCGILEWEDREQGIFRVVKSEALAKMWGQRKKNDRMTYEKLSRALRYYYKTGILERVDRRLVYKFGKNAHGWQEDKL
# Procedure, shortened: as §1
# ETV3 = target: T12, ETV3 (Homo sapiens, UniProt P41162-2 1-143); settings: protein: recombinant; tags: N-terminal GST; dsDNA, one strand shown
# T12 sequence: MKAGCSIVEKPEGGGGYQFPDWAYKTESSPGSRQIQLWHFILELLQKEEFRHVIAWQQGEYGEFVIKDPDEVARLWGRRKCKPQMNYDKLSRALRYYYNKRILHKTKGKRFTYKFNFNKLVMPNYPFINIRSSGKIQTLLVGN
# Procedure, shortened: as §1
# ETV6 = ETV6 (Homo sapiens, UniProt P41212 1-452); settings: protein: recombinant; tags: N-terminal GST; dsDNA, one strand shown
# Procedure, shortened: as §1
# Sequence of CRX (O43186 whole entry): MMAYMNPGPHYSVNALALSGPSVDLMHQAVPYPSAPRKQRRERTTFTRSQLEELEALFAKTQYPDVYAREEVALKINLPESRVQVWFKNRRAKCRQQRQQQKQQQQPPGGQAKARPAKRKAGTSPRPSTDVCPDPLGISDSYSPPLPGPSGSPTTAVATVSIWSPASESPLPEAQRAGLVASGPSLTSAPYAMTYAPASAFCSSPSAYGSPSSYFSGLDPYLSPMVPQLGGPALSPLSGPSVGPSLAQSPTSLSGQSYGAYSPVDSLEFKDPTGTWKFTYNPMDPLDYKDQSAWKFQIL
# Sequence of ELF4 (Q99607 whole entry): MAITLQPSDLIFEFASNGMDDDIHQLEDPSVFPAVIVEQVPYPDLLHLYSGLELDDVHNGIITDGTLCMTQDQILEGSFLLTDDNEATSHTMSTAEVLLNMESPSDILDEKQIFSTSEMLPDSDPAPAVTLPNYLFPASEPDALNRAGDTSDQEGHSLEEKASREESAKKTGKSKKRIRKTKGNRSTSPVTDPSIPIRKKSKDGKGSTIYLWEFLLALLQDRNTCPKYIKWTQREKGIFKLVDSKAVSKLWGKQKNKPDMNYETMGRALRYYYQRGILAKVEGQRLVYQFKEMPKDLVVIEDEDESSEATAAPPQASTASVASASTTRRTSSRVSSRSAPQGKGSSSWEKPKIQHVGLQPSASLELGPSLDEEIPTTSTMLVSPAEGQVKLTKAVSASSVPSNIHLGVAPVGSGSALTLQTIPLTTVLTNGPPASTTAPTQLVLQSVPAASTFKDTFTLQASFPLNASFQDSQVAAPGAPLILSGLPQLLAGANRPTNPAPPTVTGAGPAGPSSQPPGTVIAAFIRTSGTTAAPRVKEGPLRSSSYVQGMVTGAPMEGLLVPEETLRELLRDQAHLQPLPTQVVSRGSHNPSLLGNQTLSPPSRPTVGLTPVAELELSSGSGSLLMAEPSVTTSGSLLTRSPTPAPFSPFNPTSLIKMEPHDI
# Sequence of ETV1 (P50549 whole entry): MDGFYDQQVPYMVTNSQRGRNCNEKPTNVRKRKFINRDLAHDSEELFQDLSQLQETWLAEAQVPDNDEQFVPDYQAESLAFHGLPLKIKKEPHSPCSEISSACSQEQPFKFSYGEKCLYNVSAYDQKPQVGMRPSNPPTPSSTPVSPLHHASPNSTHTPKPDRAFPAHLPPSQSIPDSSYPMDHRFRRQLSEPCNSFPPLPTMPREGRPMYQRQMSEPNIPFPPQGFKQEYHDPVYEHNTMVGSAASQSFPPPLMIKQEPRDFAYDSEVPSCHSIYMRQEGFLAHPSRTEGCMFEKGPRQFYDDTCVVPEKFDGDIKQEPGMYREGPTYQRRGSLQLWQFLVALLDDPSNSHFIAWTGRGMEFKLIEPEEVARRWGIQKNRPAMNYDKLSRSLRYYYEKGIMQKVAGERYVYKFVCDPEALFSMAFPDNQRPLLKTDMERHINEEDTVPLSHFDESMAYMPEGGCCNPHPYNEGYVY
# Sequence of ETV5 (P41161 whole entry): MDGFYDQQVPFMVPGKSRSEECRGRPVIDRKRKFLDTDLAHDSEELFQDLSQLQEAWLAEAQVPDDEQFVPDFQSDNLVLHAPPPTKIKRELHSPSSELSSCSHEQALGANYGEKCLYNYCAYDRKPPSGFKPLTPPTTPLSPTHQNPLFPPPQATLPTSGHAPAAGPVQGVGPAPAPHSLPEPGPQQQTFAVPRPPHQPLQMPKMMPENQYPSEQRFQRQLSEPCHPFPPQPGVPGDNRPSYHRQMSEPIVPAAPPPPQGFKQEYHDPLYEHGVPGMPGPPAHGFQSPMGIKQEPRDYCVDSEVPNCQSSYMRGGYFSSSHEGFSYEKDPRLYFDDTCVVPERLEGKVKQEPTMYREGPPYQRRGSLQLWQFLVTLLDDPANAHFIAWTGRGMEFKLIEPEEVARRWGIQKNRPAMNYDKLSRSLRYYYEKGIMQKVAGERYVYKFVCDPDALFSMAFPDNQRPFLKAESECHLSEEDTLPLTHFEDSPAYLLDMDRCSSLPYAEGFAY
# Sequence of ETV6 (P41212 whole entry): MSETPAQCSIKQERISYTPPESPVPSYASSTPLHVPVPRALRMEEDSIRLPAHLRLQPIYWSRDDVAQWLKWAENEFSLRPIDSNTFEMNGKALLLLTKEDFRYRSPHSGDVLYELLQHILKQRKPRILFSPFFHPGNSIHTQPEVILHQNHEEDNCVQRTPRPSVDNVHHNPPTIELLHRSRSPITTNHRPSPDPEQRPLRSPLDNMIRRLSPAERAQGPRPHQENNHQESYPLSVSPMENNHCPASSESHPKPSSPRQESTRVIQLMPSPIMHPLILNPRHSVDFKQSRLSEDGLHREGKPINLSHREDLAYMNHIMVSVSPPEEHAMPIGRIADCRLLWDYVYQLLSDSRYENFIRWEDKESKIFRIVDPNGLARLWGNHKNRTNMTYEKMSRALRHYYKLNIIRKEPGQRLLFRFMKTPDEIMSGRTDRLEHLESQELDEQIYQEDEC
# Sequence of HSF1 (Q00613 whole entry): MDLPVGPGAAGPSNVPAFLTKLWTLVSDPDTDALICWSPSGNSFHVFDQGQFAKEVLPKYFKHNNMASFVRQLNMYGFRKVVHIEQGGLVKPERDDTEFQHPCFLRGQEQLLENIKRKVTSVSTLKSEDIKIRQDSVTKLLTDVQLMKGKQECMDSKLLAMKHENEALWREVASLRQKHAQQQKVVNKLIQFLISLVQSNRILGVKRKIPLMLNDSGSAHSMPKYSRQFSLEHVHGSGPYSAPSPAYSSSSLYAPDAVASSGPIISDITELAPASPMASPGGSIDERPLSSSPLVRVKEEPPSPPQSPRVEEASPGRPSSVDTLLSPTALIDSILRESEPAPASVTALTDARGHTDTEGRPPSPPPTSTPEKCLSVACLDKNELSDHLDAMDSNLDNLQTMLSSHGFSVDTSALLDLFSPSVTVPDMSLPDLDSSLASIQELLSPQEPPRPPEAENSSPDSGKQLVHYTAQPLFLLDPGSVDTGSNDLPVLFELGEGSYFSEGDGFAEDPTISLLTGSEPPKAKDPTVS
sequence,measurement,setting,value
AAATTA,binding signal,FEV,"1.19 fold enrichment (6-mer frequency, TF over GST control)"
same,binding signal,ETV5,"1.26 fold enrichment (6-mer frequency, TF over GST control)"
same,binding signal,HSF1,"1.44 fold enrichment (6-mer frequency, TF over GST control)"
same,binding signal,SPIC,"1.21 fold enrichment (6-mer frequency, TF over GST control)"
same,binding signal,ELF4,"1.23 fold enrichment (6-mer frequency, TF over GST control)"
same,binding signal,ELK4,"1.28 fold enrichment (6-mer frequency, TF over GST control)"
same,binding signal,ETV2,"1.4 fold enrichment (6-mer frequency, TF over GST control)"
same,binding signal,ELF3,"1.31 fold enrichment (6-mer frequency, TF over GST control)"
same,binding signal,CRX,"1.65 fold enrichment (6-mer frequency, TF over GST control)"
same,binding signal,ETV1,"1.2 fold enrichment (6-mer frequency, TF over GST control)"
same,binding signal,ERF,"1.26 fold enrichment (6-mer frequency, TF over GST control)"
same,binding signal,ETV3L,"1.31 fold enrichment (6-mer frequency, TF over GST control)"
same,binding signal,ETS2,"1.27 fold enrichment (6-mer frequency, TF over GST control)"
same,binding signal,SPDEF,"1.18 fold enrichment (6-mer frequency, TF over GST control)"
same,binding signal,ETV7,"1.32 fold enrichment (6-mer frequency, TF over GST control)"
same,binding signal,ELF5,"1.24 fold enrichment (6-mer frequency, TF over GST control)"
same,binding signal,ETV3,"1.29 fold enrichment (6-mer frequency, TF over GST control)"
same,binding signal,ETV6,"1.25 fold enrichment (6-mer frequency, TF over GST control)"
